Screening data deposited in PubChem BioAssay by National Center for Advancing Translational Sciences (NCATS).
ATXN2 expr inh = reduces ATXN2 reporter expression in HEK-293 cells | AID 1745845 | HEK-293 ATXN2-luciferase reporter, luminescence, 24 h | 0.72% of 360,000 active | Potency, µM (titrated, usually from 57 µM), for inactives: at the highest dose activity change, negative = inhibition, most hits filed as inhibitors; further: on the % scale 0 is the no-effect control and ±100 the full control effect; nearly all actives have a fitted effect of over 55% in size
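qHTS (up to 57 uM final) was run with 24 h compound exposure of reporter cells at 37 °C. Each well was multiplexed: SteadyGlo luminescence measured ATXN2-luciferase expression after a fluorogenic Gly-Phe-AFC viability readout (25 uM final).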
TGFb inhibitor = blocks TGF-b signaling; HepG2 CAGA-GFP TGF-b/SMAD3 reporter, GFP fluorescence, 18 h; TGF-beta stimulated, 500 pg/mL final; Potency, µM (titrated, usually from 46.1 µM), for inactives: at the top dose activity, negative = inhibition, most hits filed as inhibitors; 1.2% of 410,000 active; further: on the % scale 0 is the no-effect control and ±100 the full control effect; nearly all actives have a fitted effect of over 65% in size
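Per well, imaged GFP fluorescence of HEPG2 CAGA-GFP cells gives the signal; cells get compound, then TGF-beta (500 pg/mL final), 18 h at 37 degrees C; %Activity versus -TGF-beta and +DMSO controls.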
HT1080 IDH1KD tx = kills HT-1080 cells with IDH1 knockdown; HT-1080 IDH1 knockdown viability, ATP luminescence, 48 h; Potency, µM (doses to about 46.1 µM), for inactives: top-dose activity, negative = toxicity, hits mostly cytotoxic; 2% of 360,000 active;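 further: 0% = DMSO wells and -100% = cell-free medium wells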
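HT-1080-IDH1KD cells (IDH1 knocked down), 750/well in RPMI with 5% FBS, treated with compound 48 h at 37 degrees C. Viability by CellTiter-Glo luminescence, normalised to DMSO and no-cell wells; concentration-response curves classed.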
HT1080NT lethal = kills 2HG-producing HT-1080-NT fibrosarcoma cells; HT-1080-NT fibrosarcoma viability, CellTiter-Glo ATP luminescence, 48 h; Potency, µM (series often up to 46.1 µM), inactives show top-dose activity, negative = less viability, usual class: cytotoxic; 1.6% of 360,000 active; AID 686970;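 further: NT is the 2HG producing partner of a matched IDH1 knockdown line; 0% = DMSO-treated cells and -100% = media-only wells without cells; nearly all actives have a fitted effect of over 55% in size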
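HT-1080-NT; 750 cells/well; 5% FBS RPMI; 48 h compound, 37 degrees C; CellTiter-Glo luminescence; curve fitting and curve-class assignment.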
HepG2 viability = HepG2 cytotoxicity, counter-screen for TGF-b inhibitors; Potency, µM (doses to about 46.1 µM), for the others: top-dose activity change, negative = cytotoxicity, hits mostly cytotoxic; 0.76% of 410,000 active; AID 588856; HepG2 CAGA-GFP viability, ATP luminescence, 18 h
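HepG2 CAGA-GFP cells (1000/well, DMEM with 1% FBS) received compound, then TGF-beta at 500 pg/mL final, and were incubated 18 hours at 37 degrees C. Viability was read by CellTiter-Glo luminescence. Media-only wells were set as complete cell-killing and DMSO as no toxicity.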
ATXN viability = reduces viability in counter-screen for ATXN expression inhibitors. Potency, µM (series often up to 56.7 µM), hits mostly cytotoxic. 0.49% of 400,000 active. S2 cells (HEK-293 line with an ATXN2-luciferase reporter) viability, CellTiter-Fluor protease fluorescence, 24 h; further: nearly all actives have a fitted effect of over 40% in size
Active calls of the source: *; i = inactive; ? = inconclusive; · = no result shown; ! = not active in a repeat. Rows were chosen to be rich in hits. Some 3.9% of all compounds tested hit in one or more screens of this group. The call rests on the fitted dose curve; in most records, active means well fitted curve in the direction sought with a large enough effect; inconclusive means small, poorly fitted or top-dose-only effect, or another doubt; inactive means no such curve, though single readings can be large; an effect the other way counts as inactive or inconclusive. Potency means the concentration at half of the fitted maximal effect.

SMILES | ATXN2 expr inh | TGFb inhibitor | HT1080 IDH1KD tx | HT1080NT lethal | HepG2 viability | ATXN viability
COc1ccc(NC(=O)C2(C)Cc3c(-c4cccc(C(F)(F)F)c4)ccnc3O2)cc1OC (stereo not given) | ? | -13% | 15µM* | 21µM* | -17% | i
O=C(/C=C/c1ccccc1)c1cc(Br)ccc(=O)c1O | 20µM* | 16µM* | ? | 18µM* | -16% | ?
Cc1ccc(CNc2nc(C)c(-c3ccn(CCN4CCOCC4)n3)s2)o1 | · | · | · | · | · | i
CC(C)(C)c1cc(OC(=O)C2CCCC2)ccc1O | -11% | ? | ? | ? | -54% | i
COc1ccc(CC2(CO)CCN(CC3=Cc4cc(Cl)ccc4OC3)CC2)cc1 | ? | ? | 23µM* | 15µM* | -97% | ?
CCOC(=O)Nc1sc(C)nc1-c1ccccc1 | 25% | 5% | 8% | 3% | 5% | i
Cc1nc(N)sc1-c1csc(Nc2cccc(O)c2)n1 | 49% | 13% | -19% | -12% | -17% | i
CCOC(=O)C(CC)N1CCN(Cc2ccc(F)cc2)C(=O)C1=O (stereo not given) | 3% | -26% | · | · | 1% | i
COc1cccc(OC)c1C(=O)NCCc1csc(-c2ccc(Cl)cc2)n1 | ? | ? | · | · | -33% | ?
Cc1ccccc1N=Nc1ccc(O)c2ncccc12 | ? | -14% | 7.3µM* | ? | -3% | i
COc1ccc(NC(=O)c2cc3c(s2)-c2c(C)cccc2OC3)c(OC)c1 | -21% | -2% | · | · | -14% | i
Cc1ccccc1-n1c(C)nnc1SCC(=O)NCC1CCCO1 (stereo not given) | 3% | 9% | 22µM* | ? | 1% | i
Cc1ccc(CN2CCC(c3cc(-c4ccc(Cl)cc4)n[nH]3)CC2)cc1 | 20µM* | 16µM* | ? | 0% | 14µM* | ?
CCc1ccc2c(c1)/C(=C/C(=O)c1cccs1)C(=O)N2 | ? | ? | ? | ? | 11µM* | ·
CCN(c1ccc(OC)cc1)S(=O)(=O)c1ccc2[nH]c3c(c2c1)CCCCC3 | ? | ? | · | · | -28% | ?
COc1ccc(-n2ncc(Cl)c(Cl)c2=O)cc1 | ? | ? | 8.2µM* | 4.6µM* | -30% | 3.8µM*
O=C1c2ccccc2OC2(C=Cc3ccccc3O2)N1Cc1ccccc1 (stereo not given) | -26% | -1% | 18µM* | ? | 1% | i
CC(=O)c1ccc(NS(=O)(=O)c2ccc3[nH]c(=O)[nH]c3c2)cc1 | · | -8% | · | · | -16% | ·
Cc1cc(C(=O)Nn2c(C3CCCCC3)nc3ccccc3c2=O)ccc1[N+](=O)[O-] | · | 20µM* | -2% | -4% | -54% | ?
C=CCOC(=O)C1=C(C)NC(=S)NC1/C=C/c1ccccc1 (stereo not given) | -30% | ? | ? | 13µM* | -14% | i
CCCN1CCN(CCCNC(=O)c2cc3c(s2)-c2ccccc2OC3)CC1 | ? | ? | ? | 23µM* | -54% | i
Cc1ccc(CSc2cn(CCNC(=O)c3cccs3)c3ccccc23)cc1 | ? | ? | · | · | -24% | ?
Cn1c(NCCN2CCCC2)nc2cc(-c3ccccc3)sc2c1=O | ? | 26% | 13µM* | ? | -7% | i
COc1ccc(C(=O)C2CCCN(Cc3cccn3-c3ccccn3)C2)cc1F (stereo not given) | -29% | 2% | ? | -15% | -36% | i
CC(=O)Nc1ccc(C(=O)CSc2nnc3cc(C)c4ccccc4n23)cc1 | 10% | -6% | · | · | 6% | ?
SMILES | ATXN2 expr inh | TGFb inhibitor | HT1080 IDH1KD tx | HT1080NT lethal | HepG2 viability | ATXN viability
Cc1ccnc(NC(c2ccsc2)c2ccc3ccc(C)nc3c2O)c1 (stereo not given) | 14% | ? | 15µM* | ? | -31% | i
Cc1ccc(S(=O)(=O)N2CCc3cc(C(=O)Nc4c(F)cccc4F)ccc32)cc1 | -1% | -3% | · | · | -3% | ?
COc1ccc(CN2CCc3nnc(CCc4ccccc4)n3CC2)c(OC)c1C | · | · | · | · | · | i
CC1CN(C(=O)c2cccc(S(=O)(=O)N3CCN(c4ccc(F)cc4)CC3)c2)CC(C)O1 (stereo not given) | -2% | -40% | 1% | 8% | -5% | i
COc1cc2c3c(cccc3c1)C(=O)N(CCN1CCCC1)C2=O | · | 14µM* | 8.2µM* | 13µM* | 19% | i
COc1ccc(OC)c(Nc2cc(C)nc3ccc(C)cc23)c1 | ? | ? | 3.7µM* | 5.2µM* | -1% | ?
O=C(Nc1ccc(N2CCN(C(=O)c3ccco3)CC2)c(Cl)c1)c1c(F)c(F)c(F)c(F)c1F | 28µM* | ? | -8% | -7% | -20% | ?
CCOc1ccccc1NC(=O)C(Cc1ccccc1)NS(=O)(=O)c1ccc2c(c1)oc(=O)n2C (stereo not given) | 5% | -7% | · | · | -28% | i
CCOC(=O)C(=O)NNc1ccccc1OC | -17% | 15% | 4% | -18% | -27% | i
Nc1nc(N)c2cc(Sc3ccc(Cl)cc3)ccc2n1 | · | ? | 5.8µM* | 2.6µM* | -114% | ·
CC(C)c1ccc(N2C(=O)CSC23C(=O)N(C)c2ccccc23)cc1 (stereo not given) | 5% | 39% | · | · | -7% | i
COc1ccc(CNC(=S)NCc2ccc(OC(C)C)cc2)cc1 | -9% | -18% | 3% | -15% | 18µM* | i
Cc1cccc(CCNc2ncnc3onc(-c4ccc(Cl)cc4)c23)c1 | 1% | -4% | · | · | -8% | i
O=C(NCCc1nnc2n1CCN(Cc1ccc(F)cc1)CC2)c1ccc(F)cc1 | · | · | · | · | · | i
CN(C)C(=O)CCc1ccc2c3c([nH]c2c1)[C@]1(CCC2CCCC2)[C@@H](C(=O)N2CCOCC2)C[C@H](CC(=O)NCCCn2ccnc2)C(=O)N1CC3 | 3% | 30% | 6% | -2% | 3% | i
CN(C)CCCNc1ncnc2oc(-c3ccccc3)c(-c3ccccc3)c12 | 2% | -20% | 23µM* | ? | 0% | i
Oc1c(Br)cc(Br)cc1/C=N/NC(=S)N[C@H]1CC2C=CC1C2 (stereo not given in full) | ? | ? | 21µM* | ? | -41% | i
